Cardio protect: modulators protecting cardiomyocytes from myocardial damage | H9c2 cardiomyocytes, H2O2 injury protection, ATPLite, 2 h | AID 588492 | actives 0.63% (n = 360,000) | protection from H2O2 cell death, % at 20 µM;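 active = compounds giving at least 50% protection of heart cells from peroxide-induced death in the single-dose screen, raw or plate-pattern-corrected value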
FAS-TE inh: FAS thioesterase (human) inhibition; actives 0.67% (n = 360,000); inhibition, % at 15 µM; P49327; recombinant FAS-TE, OMFH fluorogenic substrate, fluorescence endpoint; AID 602261;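 active = compounds whose normalised, plate-corrected inhibition of enzyme fluorescence in the single-dose primary screen is 50% or more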
m-calpain inh: blocks pig calpain II enzyme activity. inhibition, % at 16 µM. purified calpain II, fluorogenic peptide substrate, 30 min. actives 0.37% (n = 220,000). AID 1236;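 active = inhibition above about 50%, limit read from the data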
aDG glyco up: alpha-DG glycosylation activation; Pro5-aDG cells, alpha-DG glycosylation AlphaScreen (IIH6); 0% Pro5, 100% B10-LARGE cell signal; activation, % at 10 µM; actives 0.22% (n = 360,000);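 active = activation of at least 8% versus controls, or a plate z-score of at least 8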;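 also: Pro5 are CHO cells carrying HIG-tagged alpha-DG that lacks glycosylation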
TAG inh: triacylglycerol accumulation inhibition. H9c2 cells, Nile Red lipid (TAG) fluorescence; cells loaded with 200 µM oleic acid. actives 0.66% (n = 230,000). inhibition, % at 12.5 µM;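 active = pattern-corrected inhibition of lipid staining of at least 50% with the nuclear-stain viability signal not falling by more than 50%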
beta cell repl: MIN6 beta-cell proliferation induction | MIN6 cells proliferation, ATPlite luminescence, 48 h; cells starved in 0.2% serum; 100% = growth in 10% serum | proliferation, % at 10 µM | actives 0.29% (n = 330,000) | AID 2380;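 active = compounds whose signal lies at least 3.5 SD above the mean of all wells on their plate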
FAS-TE conf: FAS thioesterase (human) inhibition, confirmation. shares compounds with FAS-TE inh. recombinant FAS-TE, OMFH fluorogenic substrate, fluorescence. inhibition, % at 15 µM. actives 45% (n = 2,300). AID 624325;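 active = compounds inhibiting the enzyme by at least 50% at 15 µM in any one of the replicates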
aDG glyco conf: alpha-DG glycosylation activation, confirmation | shares compounds with aDG glyco up | Pro5-aDG cells, IIH6 AlphaLISA; scaled to LARGE-overexpressing B10 cells as 100% | activation, % at 10 µM (by protocol) | actives 17% (n = 600);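 active = activation of at least 7% in one or more replicates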;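 also: cells exposed to compound for two days before detection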
H9c2 TAG conf: confirmation of triacylglycerol accumulation inhibitors | inhibition, % at 12.5 µM | actives 71% (n = 990) | H9c2 lipid accumulation, Nile Red fluorescence; cells loaded with 200 µM oleic acid | shares compounds with TAG inh;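 active = mean inhibition across replicates of 40% or more; inactive = mean inhibition below 40%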
Hits are given with their value; i = inactive; nt = no result given. In the library only some 2.3% were active in any assay of this set; here they are far more common.

SMILES	Cardio protect	FAS-TE inh	m-calpain inh	aDG glyco up	TAG inh	beta cell repl	FAS-TE conf	H9c2 TAG conf	others
O=C(NCCN1CCC(n2c(=O)[nH]c3ccccc32)CC1)c1ccncc1	nt	i	nt	i	nt	nt	nt	nt
CCCCCCn1c(=O)c(F)cn(Cc2ccc(OC)c([N+](=O)[O-])c2)c1=O	i	58	i	i	nt	i	57	nt
COC(=O)[C@]1(Cc2ccccc2)N[C@H](c2ccc(-c3cccc(Cl)c3)c(OC)c2)[C@@H]2C(=O)N(C)C(=O)[C@@H]21	i	93	nt	i	55	nt	i	45
CSc1ncccc1C(=O)OCC(=O)NC1CCC(C)CC1 (centres undefined)	i	i	nt	i	i	i	nt	nt
O=C(COc1ccc(S(=O)(=O)N2CCCCC2)cc1)Nc1ccccc1F	i	52	nt	i	i	i	55	nt
Cc1cc(C)c(CN2CCN(C(=O)CC[C@H]3O[C@@H](n4cnc5c(NC(=O)c6ccccc6)ncnc54)[C@H](O)[C@@H]3O)CC2)c(C)c1	i	i	nt	i	nt	nt	nt	nt
O=C(CSc1nc2nn(-c3ccccc3)c(=O)c-2c2n1CCCCC2)Nc1cccc(F)c1	i	i	nt	i	i	i	nt	nt
O=C(C[C@H]1C[C@H](C(=O)N2CCOCC2)[C@@]2(CCC3CCCC3)c3[nH]c4ccc(Cl)cc4c3CCN2C1=O)NCC12CC3CC(CC(C3)C1)C2	i	82	nt	i	69	nt	i	63
CCOC(=O)c1cc(CC)sc1NC(=O)c1cc([N+](=O)[O-])ccc1N1CCOCC1	i	61	i	i	91	i	i	60
Cc1nn(-c2ccc([N+](=O)[O-])cc2)c2c1C(c1ccc(OC(F)F)cc1)N1C(=N2)C(=O)Nc2ccccc21 (centres undefined)	i	86	i	i	65	i	i	69
COc1ccc(C(=O)NC(CC(=O)O)c2cc([N+](=O)[O-])ccc2Cl)c(SC)c1 (centres undefined)	i	50	i	i	i	i	64	nt
O=C(NCc1ccccc1)C(=O)NCC(c1ccco1)N1CCN(c2ccccc2F)CC1 (centres undefined)	i	i	i	i	i	i	nt	nt
CCC(=O)c1ccc(OCC(=O)OCC(=O)NCC2CCCO2)cc1 (centres undefined)	i	i	nt	i	i	i	nt	nt
COc1cccc(C2c3c(C)nn(-c4ccc([N+](=O)[O-])cc4)c3N=C3C(=O)Nc4ccccc4N32)c1 (centres undefined)	56	72	i	i	76	i	i	81
COc1cc2ccnc(C=NO)c2cc1OC	i	i	nt	i	i	nt	nt	nt
COc1cc(CNCCc2ccc(S(N)(=O)=O)cc2)ccc1OCc1ccc(Cl)cc1	i	i	i	i	nt	i	nt	nt
CCCC(=O)OCCNc1cc(Sc2nc3ccccc3[nH]2)c2nonc2c1[N+](=O)[O-]	i	75	i	i	nt	i	78	nt
CNC(=S)N1CCc2cc(OC)c(OC)cc2C1COc1ccc(OC)cc1 (centres undefined)	i	i	i	i	i	i	nt	nt
O=C(OCc1ccc(Br)cc1)c1cc([N+](=O)[O-])ccc1N1CCOCC1	i	73	nt	i	52	nt	i	61
COc1ccc(-c2nnc3ccc(SCC(=O)N4CCCC4)nn23)cc1	i	i	i	i	i	i	nt	nt
COc1ccccc1NS(=O)(=O)c1cc(NC(=O)/C=C/c2cccs2)ccc1N1CCOCC1	i	82	i	i	54	i	i	i
Cc1ccc(NC(=S)N(Cc2cccc(Br)c2)CC2CCC(C(=O)O)CC2)cc1 (centres undefined)	i	i	i	i	i	i	nt	nt
CC1(C(=O)NS(=O)(=O)c2ccc(Cl)s2)CCN1C(=O)C1(c2ccc(Cl)cc2)CCC1 (centres undefined)	i	i	nt	i	i	nt	nt	nt
Cc1cccc(NCc2ccc(O)c3ncccc23)c1C	i	i	i	i	nt	i	nt	nt
CC(C)(C)OC(=O)CC[C@@H](C(=O)NCCCCCCCCCCC(=O)N1CCN(C(=O)OC(C)(C)C)CC1)n1cc(CCCCCNC(=O)OC(C)(C)C)nn1	i	i	nt	i	i	i	nt	nt
SMILES	Cardio protect	FAS-TE inh	m-calpain inh	aDG glyco up	TAG inh	beta cell repl	FAS-TE conf	H9c2 TAG conf	others
O=C(O)c1cccnc1SCC(=O)C12CC3CC(CC(C3)C1)C2	i	i	i	i	i	i	nt	nt
CCOc1ccc(-c2cnc(N)n2C)cc1	i	i	i	i	i	i	nt	nt
COC(=O)c1ccccc1NC(=S)NC(NC(=O)c1ccco1)C(Cl)(Cl)Cl (centres undefined)	i	50	i	i	nt	i	i	nt
COc1cc(NC(=O)c2ccc(N)nc2)cc(C(=O)Nc2cccc(C(F)(F)F)c2)c1	i	i	i	i	i	i	nt	nt
CCCN(CC(=O)Nc1cc(Cl)cc(Cl)c1)CC(=O)Nc1ccc(F)c(F)c1F	i	51	i	5.9	nt	i	i	nt	aDG glyco conf=i
COc1ccccc1[C@@H]1C(c2cccc(C)c2)=NN(c2ccc(Br)cc2)[C@H]1C(=O)N1CCOC1=O	i	62	nt	4.9	i	nt	i	nt	aDG glyco conf=i
COc1ccc2[nH]c3c(c2c1)CCN1C(=O)C(CC(=O)NCC24CC5CC(CC(C5)C2)C4)C[C@H](C(=O)N2CCOCC2)[C@@]31CCC1CCCC1 (some centres undefined)	i	80	nt	i	72	nt	i	73
CCn1c(C)c(C(C)=O)c(N2CCN(C(c3ccccc3)c3ccccc3)CC2)nc1=S	i	70	i	i	i	i	61	nt
O=C(COC(=O)c1cc([N+](=O)[O-])ccc1N1CCOCC1)Nc1ccc(Cl)cn1	i	71	nt	i	51	i	59	i
CN(C)S(=O)(=O)c1ccc(N2CCCC2)c(C(=O)N2CCN(S(=O)(=O)c3ccc(F)cc3)CC2)c1	i	i	nt	i	i	i	nt	nt
CC(C)C[C@H]1C(=O)N2CCC[C@H]2[C@]2(O)O[C@](NC(=O)C3C=C4c5cccc6[nH]c(Br)c(c56)C[C@H]4N(C)C3)(C(C)C)C(=O)N12 (some centres undefined)	i	52	nt	i	56	i	i	92

High-throughput results: PubChem BioAssay, several laboratories
